# Data: paper PMC5540273 (PLoS ONE, 2017)
# Assays:
# Details in all cases: concentration: 1 μM,replicates: in singlicate; n = 1
# BMX = tested on: BMX
# BRAF = tested on: BRAF
# BRK = tested on: T1, BRK
# T1 construct: gene PTK6
# BRSK1 = tested on: BRSK1
# BRSK2 = tested on: BRSK2
# BTK = tested on: BTK
# BUB1 = tested on: BUB1
# CAMK1B = tested on: CAMK1B
# CAMK1D = tested on: CAMK1D
# CAMK1G = tested on: CAMK1G
# 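Note: KINOMEscan kinase panel screen.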
compound,measurement,setting,value
CCn1c(-c2nonc2N)nc2cncc(Br)c21 [SB-738004],%Inh,BMX,27%
same,%Inh,BRAF,0%
same,%Inh,BRK,10%
same,%Inh,BRSK1,0%
same,%Inh,BRSK2,0%
same,%Inh,BTK,47%
same,%Inh,BUB1,93.7%
same,%Inh,CAMK1B,34%
same,%Inh,CAMK1D,15%
same,%Inh,CAMK1G,16%
CCNCC(Cc1ccccc1)NC(=O)c1cc(Br)c(-c2ccnc3[nH]ccc23)s1.Cl.Cl (stereo not shown) [GSK1383280],%Inh,BMX,3%
same,%Inh,BRAF,0%
same,%Inh,BRK,34%
same,%Inh,BRSK1,0%
same,%Inh,BRSK2,0%
same,%Inh,BTK,0%
same,%Inh,BUB1,31%
same,%Inh,CAMK1B,28%
same,%Inh,CAMK1D,32%
same,%Inh,CAMK1G,11%
CN(c1cccc(CNc2nc(Nc3ccc4c(c3)CC(=O)N4)ncc2C(F)(F)F)c1)S(C)(=O)=O,%Inh,BMX,18%
same,%Inh,BRAF,0%
same,%Inh,BRK,0%
same,%Inh,BRSK1,0%
same,%Inh,BRSK2,0%
same,%Inh,BTK,0%
same,%Inh,BUB1,2%
same,%Inh,CAMK1B,9%
same,%Inh,CAMK1D,14%
same,%Inh,CAMK1G,15%
Cc1cccc2c(-c3ccncc3)c(-c3ccc(F)cc3)nn12.Cl [GW461487],%Inh,BMX,15%
same,%Inh,BRAF,14%
same,%Inh,BRK,0%
same,%Inh,BRSK1,0%
same,%Inh,BRSK2,0%
same,%Inh,BTK,0%
same,%Inh,BUB1,52%
same,%Inh,CAMK1B,0%
same,%Inh,CAMK1D,4%
same,%Inh,CAMK1G,20%
Cc1ccc2c(-c3ccnc(Nc4ccc(C(F)(F)F)cc4)n3)cnn2n1 [GW819776],%Inh,BMX,0%
same,%Inh,BRAF,0%
same,%Inh,BRK,4%
same,%Inh,BRSK1,0%
same,%Inh,BRSK2,14%
same,%Inh,BTK,0%
same,%Inh,BUB1,6%
same,%Inh,CAMK1B,0%
same,%Inh,CAMK1D,0%
same,%Inh,CAMK1G,0%
CNC(=O)c1ccccc1Nc1nc(Nc2cccc(CS(C)(=O)=O)c2)ncc1C.O=CO [GSK1520489],%Inh,BMX,97.2%
same,%Inh,BRAF,59%
same,%Inh,BRK,99.7%
same,%Inh,BRSK1,65%
same,%Inh,BRSK2,79%
same,%Inh,BTK,95.4%
same,%Inh,BUB1,88%
same,%Inh,CAMK1B,14%
same,%Inh,CAMK1D,40%
same,%Inh,CAMK1G,29%
Cn1ccc2ncnc(Oc3ccc(NC(=O)Nc4cc(C(C)(C)C)on4)c(Cl)c3)c21,%Inh,BMX,33%
same,%Inh,BRAF,76%
same,%Inh,BRK,10%
same,%Inh,BRSK1,8%
same,%Inh,BRSK2,0%
same,%Inh,BTK,0%
same,%Inh,BUB1,5%
same,%Inh,CAMK1B,0%
same,%Inh,CAMK1D,14%
same,%Inh,CAMK1G,12%
O=c1[nH]cc(-c2ccc(O)cc2)c2sc(-c3ccncc3)cc12 [GSK1033723],%Inh,BMX,18%
same,%Inh,BRAF,1%
same,%Inh,BRK,7%
same,%Inh,BRSK1,29%
same,%Inh,BRSK2,0%
same,%Inh,BTK,0%
same,%Inh,BUB1,15%
same,%Inh,CAMK1B,0%
same,%Inh,CAMK1D,20%
same,%Inh,CAMK1G,1%
Nc1nccc(-c2ccc3c(N)n[nH]c3c2)n1 [GSK1034945],%Inh,BMX,0%
same,%Inh,BRAF,0%
same,%Inh,BRK,4%
same,%Inh,BRSK1,41%
same,%Inh,BRSK2,15%
same,%Inh,BTK,0%
same,%Inh,BUB1,73%
same,%Inh,CAMK1B,10%
same,%Inh,CAMK1D,7%
same,%Inh,CAMK1G,0%
Cn1ccc2ncnc(Oc3ccc(NC(=O)Nc4cccc(C(F)(F)F)c4)c(Cl)c3)c21,%Inh,BMX,15%
same,%Inh,BRAF,46%
same,%Inh,BRK,5%
same,%Inh,BRSK1,0%
same,%Inh,BRSK2,0%
same,%Inh,BTK,0%
same,%Inh,BUB1,0%
same,%Inh,CAMK1B,16%
same,%Inh,CAMK1D,16%
same,%Inh,CAMK1G,1%
CN(c1ccccc1CNc1nc(Nc2ccc3c(c2)CC(=O)N3)ncc1C(F)(F)F)S(C)(=O)=O,%Inh,BMX,39%
same,%Inh,BRAF,0%
same,%Inh,BRK,0%
same,%Inh,BRSK1,14%
same,%Inh,BRSK2,36%
same,%Inh,BTK,0%
same,%Inh,BUB1,0%
same,%Inh,CAMK1B,0%
same,%Inh,CAMK1D,0%
same,%Inh,CAMK1G,0%
CN1CCN(CCNc2nc3cc(Oc4ccc(NC(=O)Nc5cc(C(F)(F)F)ccc5F)cc4)ccc3[nH]2)CC1.Cl.Cl [GW768504],%Inh,BMX,0%
same,%Inh,BRAF,0%
same,%Inh,BRK,0%
same,%Inh,BRSK1,0%
same,%Inh,BRSK2,6%
same,%Inh,BTK,0%
same,%Inh,BUB1,0%
same,%Inh,CAMK1B,0%
same,%Inh,CAMK1D,0%
same,%Inh,CAMK1G,4%
O=C(Nc1ccccc1)c1cccc(Oc2ccc3nccn3n2)c1,%Inh,BMX,17%
same,%Inh,BRAF,3%
same,%Inh,BRK,0%
same,%Inh,BRSK1,7%
same,%Inh,BRSK2,0%
same,%Inh,BTK,0%
same,%Inh,BUB1,0%
same,%Inh,CAMK1B,0%
same,%Inh,CAMK1D,0%
same,%Inh,CAMK1G,0%
C[C@@H]1CNc2c(sc3ccc4nc(-c5ccc(O)cc5)ccc4c23)C(=O)N1,%Inh,BMX,14%
same,%Inh,BRAF,0%
same,%Inh,BRK,0%
same,%Inh,BRSK1,48%
same,%Inh,BRSK2,72%
same,%Inh,BTK,0%
same,%Inh,BUB1,58%
same,%Inh,CAMK1B,13%
same,%Inh,CAMK1D,0%
same,%Inh,CAMK1G,16%
COc1cccc(CNC(=O)NC2CCN(c3ccnc(Nc4cc(OC)c(OC)c(OC)c4)n3)C2)c1 (stereo not shown) [GSK1379765],%Inh,BMX,23%
same,%Inh,BRAF,0%
same,%Inh,BRK,34%
same,%Inh,BRSK1,0%
same,%Inh,BRSK2,0%
same,%Inh,BTK,42%
same,%Inh,BUB1,81%
same,%Inh,CAMK1B,35%
same,%Inh,CAMK1D,17%
same,%Inh,CAMK1G,0%
Cc1cccc(-c2nc(Nc3ccncc3)c3sccc3n2)n1 [GW869641],%Inh,BMX,11%
same,%Inh,BRAF,36%
same,%Inh,BRK,6%
same,%Inh,BRSK1,0%
same,%Inh,BRSK2,7%
same,%Inh,BTK,58%
same,%Inh,BUB1,54%
same,%Inh,CAMK1B,16%
same,%Inh,CAMK1D,24%
same,%Inh,CAMK1G,7%
